# Tests used:
# [1] = molecular target: T1, Aspartate--tRNA(Asp/Asn) ligase (Mycobacterium tuberculosis (strain ATCC 25618 / H37Rv)) (UniProt P9WFW3); assay: Assay for Asp RNA synthetase-1 from Mycobacterium tuberculosis; format: functional; set-up: scale not given: direction of the effect not stated beside the values; details: 30 µM; also: in the data most compounds retested in dose-response had high values
# T1 sequence (whole entry): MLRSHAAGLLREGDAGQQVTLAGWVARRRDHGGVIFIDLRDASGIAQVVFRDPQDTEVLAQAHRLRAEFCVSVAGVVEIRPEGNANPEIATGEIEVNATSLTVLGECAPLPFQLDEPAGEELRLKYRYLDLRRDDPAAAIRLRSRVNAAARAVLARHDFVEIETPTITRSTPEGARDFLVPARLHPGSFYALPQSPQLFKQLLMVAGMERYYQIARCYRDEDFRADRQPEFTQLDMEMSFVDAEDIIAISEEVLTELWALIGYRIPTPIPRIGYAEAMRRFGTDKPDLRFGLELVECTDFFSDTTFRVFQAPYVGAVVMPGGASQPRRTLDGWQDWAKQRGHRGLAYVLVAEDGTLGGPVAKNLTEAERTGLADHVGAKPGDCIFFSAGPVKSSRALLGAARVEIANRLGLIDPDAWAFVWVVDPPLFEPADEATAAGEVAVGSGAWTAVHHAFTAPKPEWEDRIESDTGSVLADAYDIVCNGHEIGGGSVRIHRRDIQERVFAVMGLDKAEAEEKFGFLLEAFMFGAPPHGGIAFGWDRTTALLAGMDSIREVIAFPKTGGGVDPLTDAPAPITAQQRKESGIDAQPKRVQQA
# [2] = molecular target: Shiga toxin 2 (Escherichia coli O157:H7) (UniProt P09385+P09386); assay: E. coli 0.157:H7 Shiga Toxin SOP - stx2 screening assay; format: functional; set-up: scale not given: direction of the effect not stated beside the values; details: 30 µM
compound,measurement,setting,value
CCN(CC)C(=O)c1ccn(COc2cc(C)cc(C)c2)n1,Percent Effect,[1],-7.43%
same,Percent Effect,[2],-39.1%
Cc1occc1C(=O)N1CCC2(CCC(C(=O)NCC3CC3)O2)CC1 (configuration not stated),Percent Effect,[1],-0.182%
same,Percent Effect,[2],-6.83%
Cc1nc2ccnn2c(C)c1CCC(=O)N1CCN(C2CC2)CC1,Percent Effect,[1],3.26%
same,Percent Effect,[2],33%
Fc1cccc(-c2nc(CN3CCn4c(nnc4C4CC4)C3)co2)c1,Percent Effect,[1],6.1%
same,Percent Effect,[2],-39.6%
O=C(c1cccc(S(=O)(=O)NCCCc2ncc[nH]2)c1)N1CCOCC1,Percent Effect,[1],8.25%
same,Percent Effect,[2],-13.2%
COCCC(=O)N1CCCC2(CCC(=O)N2CCOC)CC1 (configuration not stated),Percent Effect,[1],0.751%
same,Percent Effect,[2],-11.1%
Cc1cnn(C2CN(Cc3nc(C(C)(C)C)no3)C2)c1,Percent Effect,[1],-0.0303%
same,Percent Effect,[2],-32.1%
Cc1ccc2c(ccn2CCC(=O)NC[C@@H]2CCCN3CCCC[C@H]23)c1,Percent Effect,[1],-0.958%
same,Percent Effect,[2],-5.27%
CC(C(=O)NCc1ccnc(Oc2ccc(F)cc2)c1)n1cncn1 (configuration not stated),Percent Effect,[1],-5.88%
same,Percent Effect,[2],6.33%
CCc1ncc2c(n1)CN(Cc1nnc(C)o1)CC2,Percent Effect,[1],-4.37%
same,Percent Effect,[2],-16.2%
Cc1cc(CN2CCN(C(=O)c3sccc3C(C)C)CC2)no1,Percent Effect,[1],0.346%
same,Percent Effect,[2],7.17%
Cc1noc(C)c1CN1CCN(Cc2ccncc2)c2ncccc2C1,Percent Effect,[1],-2.02%
same,Percent Effect,[2],8.32%
O=C(NCCc1nnc2n1CCC2)NCC1(c2cccc(F)c2)CC1,Percent Effect,[1],-2.55%
same,Percent Effect,[2],4.87%
CC(=O)NCCNC(=O)c1sc(-c2ccc(C)cc2C)nc1C,Percent Effect,[1],3%
same,Percent Effect,[2],2.48%
NC(=O)NCCC(=O)NCc1cccnc1N1CCc2ccccc2C1,Percent Effect,[1],-1.71%
same,Percent Effect,[2],6.61%
CC(C)(C)c1ncc(C(=O)NCCS(N)(=O)=O)s1,Percent Effect,[1],-1.74%
same,Percent Effect,[2],28.8%
Cc1nc(O)cc(C2CCN(Cc3cccc(F)c3F)C2)n1 (configuration not stated),Percent Effect,[1],-1.21%
same,Percent Effect,[2],-17.9%
Cc1nn(C)c(C)c1C1CCCN1C(=O)c1ccc(CN(C)C)cc1 (configuration not stated),Percent Effect,[1],-2.88%
same,Percent Effect,[2],-14%
COCCc1noc(CNC2CCSC2)n1 (configuration not stated),Percent Effect,[1],-5.83%
same,Percent Effect,[2],6.26%
CCOc1ccccc1C(=O)N1CCCC1c1ncc2c(n1)CCNC2 (configuration not stated),Percent Effect,[1],-3.07%
same,Percent Effect,[2],48.2%
CCc1nc(CN2CCCN(c3nccs3)CC2)no1,Percent Effect,[1],2%
same,Percent Effect,[2],-3.78%
CN(Cc1ccco1)C(=O)C1CSCN1C(=O)c1cccnc1 (configuration not stated),Percent Effect,[1],2.02%
same,Percent Effect,[2],13.1%
CCc1nc(CN(C(C)=O)C2CCN(CCc3cnn(C)c3)C2)no1 (configuration not stated),Percent Effect,[1],-5.05%
same,Percent Effect,[2],-15.6%
Cc1ccoc1C(=O)N1C[C@@H]2[C@@H](C1)OCC(=O)N2Cc1cccnc1,Percent Effect,[1],2%
same,Percent Effect,[2],-12.8%
COc1ccc(CC(=O)N2C[C@@H]3COC[C@]3(CN(C)C)C2)cc1,Percent Effect,[1],-5.29%
same,Percent Effect,[2],-4.41%
CCn1cc(NC(=O)C2CCN(Cc3noc(C(C)C)n3)CC2)cn1,Percent Effect,[1],1.21%
same,Percent Effect,[2],-21.2%

# Reference: ChEMBL document CHEMBL3988442, “University of Dundee, Small-Polar-MMV Screening Library” (2021)
